Records with an inconclusive call do not appear. Where a call stands in place of a potency, no number is given. Calls of active or inactive are those of the source. The call rests on the fitted dose curve; in most records, active means well fitted cell-killing curve with a large enough effect in the repeat runs; inconclusive means weak or mixed curves; inactive means no such curve, though single readings can be large or run the other way.
experiment: qHTS assay for identifying genotoxic compounds that show differential cytotoxicity against isogenic chicken DT40 cell lines with known DNA damage response pathways - Rad54/Ku70 mutant cell line (AID 743015); conditions: DT40 Rad54/Ku70 mutant viability, CellTiter-Glo, 40 h; series mostly up to 66.8 µM; further: nearly all actives have a fitted effect of over 60% in size
Text: National Center for Advancing Translational Sciences [NCATS]
NIH Chemical Genomics Center [NCGC]
U.S. Environmental Protection Agency [EPA]
National Institutes of Environmental Health Sciences [NIEHS]
National Toxicology Program [NTP]
U.S. Food and Drug Administration [FDA]
DNA repair pathways play a critical role in cellular homeostasis by repairing DNA damage induced by endogenous processes and xenobiotics. Isogenic chicken DT40 cell lines deficient in different DNA repair pathways can be used to identify genotoxic compounds and aid in characterizing the nature of the DNA damage induced. Two DNA repair-deficient cell lines with disrupted genes, Rad54/Ku70 or Rev3, were used to screen the Tox21 10K compound library. Possible genotoxicity was based on the presence of a significant increase in cytotoxicity in one or more of the DNA repair-deficient cell lines compared to that observed in the parental DNA repair-proficient cell line. CellTiter Glo viability assay (Promega, Madison, WI) was used to measure cell viability in these cells after compound treatment. This assay includes the data from the Rad54/Ku70 mutant cell line.
Tox21 Assay Protocol Summary:
300 DT40 mutant cells in 5 uL/well were dispensed into white, solid-bottom 1536-well plates using a Multidrop Combi (ThermoFisher Scientific, Waltham, MA) dispenser. After the assay plates were incubated at 37 C/5% CO2 for approximately 0.5 hour, 23 nL of compounds dissolved in DMSO, positive controls or DMSO only was transferred into the assay plate by a pintool work station (Kalypsys, San Diego, CA). The assay plates were incubated at 37 C/5% CO2 for 40 hours. After 5 uL per well of CellTiter-Glo reagent was added into each well of the assay plates, the plates were incubated for 30 min at room temperature and the luminescence intensity of the plates was measured using a ViewLux (PerkinElmer, Shelton, CT) plate reader.
Potency means the concentration at half of the fitted maximal effect.

| SMILES | Potency |
| --- | --- |
| CC(C)[N+](=O)[O-] | inactive |
| Cc1nc(N)nc(N)n1 | inactive |
| COc1cccc2c1cc([N+](=O)[O-])c1c(C(=O)O)cc3c(c12)OCO3 | 0.193 µM (active) |
| CCN(CC)c1nc(C)cc(OP(=S)(OC)OC)n1 | 48.6 µM (active) |
| CCOP(=O)(N=C1SCCS1)OCC | inactive |
| O=c1oc2ccccc2c(O)c1C1CCCc2ccccc21 (stereo not given) | inactive |
| CN(N=O)C(N)=O | inactive |
| Nc1ccccc1Cl | inactive |
| COC(=O)c1ccccc1S(=O)(=O)NC(=O)Nc1nc(C)cc(C)n1 | inactive |
| O=C(CCN1CC1)OCC(CO)(COC(=O)CCN1CC1)COC(=O)CCN1CC1 | inactive |
| CN1CCC(O)(c2ccc(F)cc2)C(C(=O)c2ccc(F)cc2)C1 (stereo not given) | 13.3 µM (active) |
| Cc1nnc2n1-c1sc(CCC(=O)N3CCOCC3)cc1C(c1ccccc1Cl)=NC2 | inactive |
| [As]#[In] | inactive |
| COc1cc(OC)nc(NC(=O)NS(=O)(=O)c2ncccc2OCC(F)(F)F)n1 | inactive |
| CNC(=O)O/N=C(\C)SC | inactive |
| CCOP(=S)(OCC)Oc1cc(-c2ccccc2)on1 | 68.6 µM (active) |
| O=C(NCO)NCO | inactive |
| CN1C(=S)CN=C(c2ccccc2)c2cc(Cl)ccc21 | 29.8 µM (active) |
| CCC(C)n1c(=O)[nH]c(C)c(Br)c1=O (stereo not given) | inactive |
| CC1CCC(=O)O1 (stereo not given) | inactive |

| SMILES | Potency |
| --- | --- |
| Cc1ncc(CNC(=O)N(CCCl)N=O)c(N)n1 | inactive |
| N#Cc1ccncc1 | inactive |
| CC(=O)CCc1ccc2c(c1)OCO2 | inactive |
| CN(C)CCc1ccc(O)cc1 | inactive |
| ClC(Cl)Br | inactive |
| ClC(Cl)C(Cl)Cl | inactive |
| CC(CCc1ccccc1)NC(C)C(O)c1ccc(O)cc1 (stereo not given) | inactive |
| COC(=O)C(C)Oc1ccc(Oc2ccc(Cl)cc2Cl)cc1 (stereo not given) | 68.6 µM (active) |
| CNC(=O)Oc1ccccc1C1OCCO1 | inactive |
| CCS(=O)(=O)CCSP(=O)(OC)OC | 48.6 µM (active) |
| CCCCCCBr | inactive |
| CCOc1nc(C(Cl)(Cl)Cl)ns1 | inactive |
| CCOP(=S)(OCC)Oc1ncn(-c2ccccc2)n1 | 48.6 µM (active) |
| CCCSP(=O)(OCC)Oc1ccc(Br)cc1Cl (stereo not given) | 29.7 µM (active) |
| CCCSC(=O)N(CCC)CCC | inactive |
| COCC(=O)N(c1c(C)cccc1C)N1CCOC1=O | inactive |
| CCCCOP(=O)(O)OCCCC | inactive |
| CCC/C(=N\OCC)C1=C(O)CC(CC(C)SCC)CC1=O (stereo not given) | 61.5 µM (active) |
| CC1(C)COP(Oc2ccccc2)OC1 | inactive |
| CCC(=O)c1ccccc1 | inactive |
